Test results taken from PMC7862700, “An all-to-all approach to the identification of sequence-specific readers for epigenetic DNA modifications on cytosine”.

How the values were obtained:
Test in all cases: DAPPL (digital affinity profiling via proximity ligation, sequencing); 10 mM Tris-HCl pH 7.5, 50 mM NaCl, 1 mM DTT, 4% glycerol, room temperature, 30 min; GST-TFs on glutathione beads, 16-mer random dsDNA library, 0.1% formaldehyde crosslink after washing; high values mean tight binding
FEV = target: T1, FEV (Homo sapiens, UniProt Q99581 1-238); conditions: protein: recombinant; tags: N-terminal GST; dsDNA, one strand shown
T1 sequence: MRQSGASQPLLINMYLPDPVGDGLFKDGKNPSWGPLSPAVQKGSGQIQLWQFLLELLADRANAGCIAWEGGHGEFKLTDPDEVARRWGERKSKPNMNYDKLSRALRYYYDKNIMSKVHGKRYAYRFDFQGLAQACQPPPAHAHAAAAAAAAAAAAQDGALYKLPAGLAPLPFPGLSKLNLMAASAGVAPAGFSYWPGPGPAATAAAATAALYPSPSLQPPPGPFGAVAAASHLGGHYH
In short: (§1)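 Binding signal is each hexamer's read frequency for a factor divided by its frequency in the tag-only sample. The factors were GST-fused human transcription factors from yeast, captured on glutathione beads, DNA-barcoded and pooled with that sample. Pools were incubated with 200 nmole of a random double-stranded 16-mer DNA library in Tris/NaCl/DTT/glycerol buffer at room temperature for 30 min, then washed, crosslinked with 0.1% formaldehyde, proximity-ligated with BsaI/T4 ligase (1 h, 37 °C), PCR-amplified and sequenced on an Illumina NextSeq500.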

ETV5 = ETV5 (Homo sapiens, UniProt P41161 1-510); conditions: protein: recombinant; tags: N-terminal GST; dsDNA, one strand shown
ETV5, sequence (P41161 whole entry): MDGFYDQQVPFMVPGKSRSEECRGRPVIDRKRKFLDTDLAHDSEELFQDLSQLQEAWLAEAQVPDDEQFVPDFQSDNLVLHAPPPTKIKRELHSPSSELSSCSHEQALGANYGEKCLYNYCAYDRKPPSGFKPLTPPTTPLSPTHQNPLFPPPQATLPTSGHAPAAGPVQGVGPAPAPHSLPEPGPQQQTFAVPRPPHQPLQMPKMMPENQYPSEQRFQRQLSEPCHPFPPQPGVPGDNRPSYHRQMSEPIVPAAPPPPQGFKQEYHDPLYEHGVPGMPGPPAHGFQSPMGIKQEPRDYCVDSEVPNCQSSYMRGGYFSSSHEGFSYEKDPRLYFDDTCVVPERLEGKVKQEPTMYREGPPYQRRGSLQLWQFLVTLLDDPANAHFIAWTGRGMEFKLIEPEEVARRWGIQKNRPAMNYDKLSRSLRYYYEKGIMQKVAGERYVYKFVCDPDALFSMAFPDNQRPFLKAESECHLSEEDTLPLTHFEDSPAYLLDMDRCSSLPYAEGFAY
In short: as §1

HSF1 = HSF1 (Homo sapiens, UniProt Q00613 1-529); conditions: protein: recombinant; tags: N-terminal GST; chain copies: 3; dsDNA, one strand shown
HSF1, sequence (Q00613 whole entry): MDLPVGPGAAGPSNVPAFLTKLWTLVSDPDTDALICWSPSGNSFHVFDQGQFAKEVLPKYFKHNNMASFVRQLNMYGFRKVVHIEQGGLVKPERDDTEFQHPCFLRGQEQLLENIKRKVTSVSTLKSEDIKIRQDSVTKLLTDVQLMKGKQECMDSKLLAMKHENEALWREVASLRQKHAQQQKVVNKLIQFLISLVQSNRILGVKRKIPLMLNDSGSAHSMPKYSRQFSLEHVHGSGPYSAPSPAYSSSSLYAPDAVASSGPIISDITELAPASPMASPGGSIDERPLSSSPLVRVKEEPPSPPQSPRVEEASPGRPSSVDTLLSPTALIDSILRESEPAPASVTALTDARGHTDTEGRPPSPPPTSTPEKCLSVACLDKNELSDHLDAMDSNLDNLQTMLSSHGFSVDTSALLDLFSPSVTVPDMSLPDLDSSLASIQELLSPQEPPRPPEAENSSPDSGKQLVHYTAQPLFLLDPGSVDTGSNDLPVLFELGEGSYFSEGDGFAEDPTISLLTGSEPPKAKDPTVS
In short: as §1

ELF4 = ELF4 (Homo sapiens, UniProt Q99607 1-663); conditions: protein: recombinant; tags: N-terminal GST; dsDNA, one strand shown
ELF4, sequence (Q99607 whole entry): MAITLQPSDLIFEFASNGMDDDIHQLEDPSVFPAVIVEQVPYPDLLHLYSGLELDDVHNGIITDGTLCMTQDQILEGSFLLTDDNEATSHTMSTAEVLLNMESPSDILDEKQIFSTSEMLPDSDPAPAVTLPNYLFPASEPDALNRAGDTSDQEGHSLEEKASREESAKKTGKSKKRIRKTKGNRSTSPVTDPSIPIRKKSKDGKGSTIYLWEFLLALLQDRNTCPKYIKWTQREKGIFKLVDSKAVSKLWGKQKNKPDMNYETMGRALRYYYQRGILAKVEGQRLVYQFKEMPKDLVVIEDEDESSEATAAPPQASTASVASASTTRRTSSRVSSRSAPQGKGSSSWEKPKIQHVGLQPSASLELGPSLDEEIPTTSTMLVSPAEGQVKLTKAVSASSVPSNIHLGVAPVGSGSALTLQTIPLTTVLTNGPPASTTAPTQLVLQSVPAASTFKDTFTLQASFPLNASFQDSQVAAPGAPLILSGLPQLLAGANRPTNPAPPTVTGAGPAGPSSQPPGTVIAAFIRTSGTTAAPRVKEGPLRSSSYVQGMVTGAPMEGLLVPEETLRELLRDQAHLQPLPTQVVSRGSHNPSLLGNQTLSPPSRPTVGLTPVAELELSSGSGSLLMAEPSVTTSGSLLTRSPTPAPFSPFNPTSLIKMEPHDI
In short: as §1

ELK4 = target: T2, ELK4 (Homo sapiens, UniProt P28324-2 1-405); conditions: protein: recombinant; tags: N-terminal GST; dsDNA, one strand shown
T2 sequence: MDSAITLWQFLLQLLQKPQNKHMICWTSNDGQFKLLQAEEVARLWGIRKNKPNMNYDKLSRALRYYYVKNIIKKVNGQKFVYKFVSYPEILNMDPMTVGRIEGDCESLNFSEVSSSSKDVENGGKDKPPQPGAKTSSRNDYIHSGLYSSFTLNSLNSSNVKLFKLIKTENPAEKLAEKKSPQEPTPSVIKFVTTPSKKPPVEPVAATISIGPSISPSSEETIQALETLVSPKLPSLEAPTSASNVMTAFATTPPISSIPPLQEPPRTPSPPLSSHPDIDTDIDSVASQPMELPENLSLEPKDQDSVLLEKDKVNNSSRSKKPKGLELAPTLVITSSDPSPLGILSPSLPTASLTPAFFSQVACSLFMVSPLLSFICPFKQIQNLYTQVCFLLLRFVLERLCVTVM
In short: as §1

ETV2 = target: T3, ETV2 (Homo sapiens, UniProt O00321 1-342); conditions: protein: recombinant; tags: N-terminal GST; dsDNA, one strand shown
T3 sequence: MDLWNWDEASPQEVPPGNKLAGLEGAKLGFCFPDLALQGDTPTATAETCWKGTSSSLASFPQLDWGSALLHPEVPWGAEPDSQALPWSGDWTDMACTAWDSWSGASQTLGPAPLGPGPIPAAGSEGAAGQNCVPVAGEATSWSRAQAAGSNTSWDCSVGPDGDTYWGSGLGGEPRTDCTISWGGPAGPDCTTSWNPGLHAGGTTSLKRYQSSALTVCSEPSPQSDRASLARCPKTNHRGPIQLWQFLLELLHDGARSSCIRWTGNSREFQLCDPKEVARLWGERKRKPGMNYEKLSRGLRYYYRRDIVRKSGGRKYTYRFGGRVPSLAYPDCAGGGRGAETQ
In short: as §1

ELF3 = target: T4, ELF3 (Homo sapiens, UniProt P78545 1-371); conditions: protein: recombinant; tags: N-terminal GST; dsDNA, one strand shown
T4 sequence: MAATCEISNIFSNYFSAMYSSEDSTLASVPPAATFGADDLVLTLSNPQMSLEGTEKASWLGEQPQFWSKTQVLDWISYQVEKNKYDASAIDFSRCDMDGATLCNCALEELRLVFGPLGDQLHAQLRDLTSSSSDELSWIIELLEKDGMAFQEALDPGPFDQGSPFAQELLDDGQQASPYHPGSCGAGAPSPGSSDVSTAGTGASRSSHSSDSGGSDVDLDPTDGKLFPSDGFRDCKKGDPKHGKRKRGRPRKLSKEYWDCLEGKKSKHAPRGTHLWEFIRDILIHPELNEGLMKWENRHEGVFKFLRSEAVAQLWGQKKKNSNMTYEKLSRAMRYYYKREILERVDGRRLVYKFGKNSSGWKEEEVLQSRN
In short: as §1

CRX = CRX (Homo sapiens, UniProt O43186 1-299); conditions: protein: recombinant; tags: N-terminal GST; dsDNA, one strand shown
CRX, sequence (O43186 whole entry): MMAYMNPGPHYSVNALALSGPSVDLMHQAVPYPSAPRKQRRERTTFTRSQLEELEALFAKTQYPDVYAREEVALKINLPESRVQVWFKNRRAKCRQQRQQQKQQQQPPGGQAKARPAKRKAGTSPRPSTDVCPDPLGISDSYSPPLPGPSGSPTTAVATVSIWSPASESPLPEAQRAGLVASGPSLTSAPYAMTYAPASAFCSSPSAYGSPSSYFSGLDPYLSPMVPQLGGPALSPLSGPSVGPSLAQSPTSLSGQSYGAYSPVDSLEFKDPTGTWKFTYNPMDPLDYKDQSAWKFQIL
In short: as §1

ETV1 = ETV1 (Homo sapiens, UniProt P50549 1-477); conditions: protein: recombinant; tags: N-terminal GST; dsDNA, one strand shown
ETV1, sequence (P50549 whole entry): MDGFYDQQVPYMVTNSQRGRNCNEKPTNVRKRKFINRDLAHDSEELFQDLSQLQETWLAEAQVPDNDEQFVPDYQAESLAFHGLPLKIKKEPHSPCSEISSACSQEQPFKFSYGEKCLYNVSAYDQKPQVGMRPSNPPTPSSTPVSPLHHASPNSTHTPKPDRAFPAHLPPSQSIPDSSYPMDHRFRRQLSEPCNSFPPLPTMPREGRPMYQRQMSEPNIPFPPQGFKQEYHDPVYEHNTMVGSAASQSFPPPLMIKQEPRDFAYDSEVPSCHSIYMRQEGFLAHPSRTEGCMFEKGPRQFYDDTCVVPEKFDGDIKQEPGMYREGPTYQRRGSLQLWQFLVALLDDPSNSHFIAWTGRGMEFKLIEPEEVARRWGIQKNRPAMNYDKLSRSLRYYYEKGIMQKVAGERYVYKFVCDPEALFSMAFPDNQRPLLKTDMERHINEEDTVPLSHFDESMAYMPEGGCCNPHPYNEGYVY
In short: as §1

ETS2 = target: T5, ETS2 (Homo sapiens, UniProt P15036 1-469); conditions: protein: recombinant; tags: N-terminal GST; dsDNA, one strand shown
T5 sequence: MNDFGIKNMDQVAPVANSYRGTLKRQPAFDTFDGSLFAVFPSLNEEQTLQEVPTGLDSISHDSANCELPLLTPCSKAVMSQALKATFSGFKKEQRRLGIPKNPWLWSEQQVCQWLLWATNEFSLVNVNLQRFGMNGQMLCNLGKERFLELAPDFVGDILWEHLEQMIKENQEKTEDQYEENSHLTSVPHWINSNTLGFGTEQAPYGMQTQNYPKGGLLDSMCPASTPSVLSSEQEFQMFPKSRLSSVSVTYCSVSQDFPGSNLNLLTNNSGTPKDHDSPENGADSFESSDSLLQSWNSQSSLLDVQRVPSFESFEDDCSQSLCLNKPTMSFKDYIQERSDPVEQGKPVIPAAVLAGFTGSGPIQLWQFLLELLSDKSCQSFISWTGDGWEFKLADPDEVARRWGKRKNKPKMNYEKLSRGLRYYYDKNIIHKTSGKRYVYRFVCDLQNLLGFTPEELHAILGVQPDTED
In short: as §1

ETV3 = target: T6, ETV3 (Homo sapiens, UniProt P41162-2 1-143); conditions: protein: recombinant; tags: N-terminal GST; dsDNA, one strand shown
T6 sequence: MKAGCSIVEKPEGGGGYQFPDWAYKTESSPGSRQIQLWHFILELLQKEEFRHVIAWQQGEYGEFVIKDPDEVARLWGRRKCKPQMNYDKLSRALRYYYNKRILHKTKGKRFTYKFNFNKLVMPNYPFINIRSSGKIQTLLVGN
In short: as §1

ETV6 = ETV6 (Homo sapiens, UniProt P41212 1-452); conditions: protein: recombinant; tags: N-terminal GST; dsDNA, one strand shown
ETV6, sequence (P41212 whole entry): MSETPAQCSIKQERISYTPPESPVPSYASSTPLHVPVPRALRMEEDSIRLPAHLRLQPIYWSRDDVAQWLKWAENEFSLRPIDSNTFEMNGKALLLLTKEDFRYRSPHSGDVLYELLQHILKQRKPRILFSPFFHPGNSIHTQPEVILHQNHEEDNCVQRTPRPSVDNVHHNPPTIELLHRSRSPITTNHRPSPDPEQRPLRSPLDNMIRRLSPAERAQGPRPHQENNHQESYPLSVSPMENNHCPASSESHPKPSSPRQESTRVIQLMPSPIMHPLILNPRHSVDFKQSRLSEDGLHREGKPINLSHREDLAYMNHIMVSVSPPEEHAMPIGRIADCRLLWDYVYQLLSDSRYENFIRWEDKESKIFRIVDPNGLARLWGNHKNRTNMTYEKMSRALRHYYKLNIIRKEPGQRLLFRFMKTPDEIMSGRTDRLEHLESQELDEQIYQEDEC
In short: as §1

ERF = target: T7, ERF (Homo sapiens, UniProt P50548 1-548); conditions: protein: recombinant; tags: N-terminal GST; dsDNA, one strand shown
T7 sequence: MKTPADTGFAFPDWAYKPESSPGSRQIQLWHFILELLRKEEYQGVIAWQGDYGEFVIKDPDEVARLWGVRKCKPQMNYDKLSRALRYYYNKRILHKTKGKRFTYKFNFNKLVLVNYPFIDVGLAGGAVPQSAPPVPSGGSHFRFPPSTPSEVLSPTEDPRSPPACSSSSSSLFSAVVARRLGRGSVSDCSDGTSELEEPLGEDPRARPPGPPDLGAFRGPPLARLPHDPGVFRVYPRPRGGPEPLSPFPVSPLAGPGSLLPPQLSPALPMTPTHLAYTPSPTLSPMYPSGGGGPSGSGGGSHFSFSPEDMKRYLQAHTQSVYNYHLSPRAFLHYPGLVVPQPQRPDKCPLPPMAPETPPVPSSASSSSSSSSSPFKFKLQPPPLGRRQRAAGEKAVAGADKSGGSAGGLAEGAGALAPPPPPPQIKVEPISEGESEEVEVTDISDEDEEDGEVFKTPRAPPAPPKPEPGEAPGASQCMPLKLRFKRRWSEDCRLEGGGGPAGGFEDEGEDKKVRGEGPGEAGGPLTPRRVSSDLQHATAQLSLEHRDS
In short: as §1

ETV3L = target: T8, ETV3L (Homo sapiens, UniProt Q6ZN32 1-361); conditions: protein: recombinant; tags: N-terminal GST; dsDNA, one strand shown
T8 sequence: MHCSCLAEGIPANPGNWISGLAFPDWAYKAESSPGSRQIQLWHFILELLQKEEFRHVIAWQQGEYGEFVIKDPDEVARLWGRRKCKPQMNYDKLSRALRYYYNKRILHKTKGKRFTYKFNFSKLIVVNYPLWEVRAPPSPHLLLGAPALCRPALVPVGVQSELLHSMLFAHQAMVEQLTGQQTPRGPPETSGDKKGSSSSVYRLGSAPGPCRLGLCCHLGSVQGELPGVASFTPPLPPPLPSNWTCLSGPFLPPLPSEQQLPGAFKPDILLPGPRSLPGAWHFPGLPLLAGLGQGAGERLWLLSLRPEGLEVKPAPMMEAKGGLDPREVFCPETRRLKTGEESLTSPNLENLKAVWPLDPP
In short: as §1

SPDEF = target: T9, SPDEF (Homo sapiens, UniProt O95238 1-335); conditions: protein: recombinant; tags: N-terminal GST; dsDNA, one strand shown
T9 sequence: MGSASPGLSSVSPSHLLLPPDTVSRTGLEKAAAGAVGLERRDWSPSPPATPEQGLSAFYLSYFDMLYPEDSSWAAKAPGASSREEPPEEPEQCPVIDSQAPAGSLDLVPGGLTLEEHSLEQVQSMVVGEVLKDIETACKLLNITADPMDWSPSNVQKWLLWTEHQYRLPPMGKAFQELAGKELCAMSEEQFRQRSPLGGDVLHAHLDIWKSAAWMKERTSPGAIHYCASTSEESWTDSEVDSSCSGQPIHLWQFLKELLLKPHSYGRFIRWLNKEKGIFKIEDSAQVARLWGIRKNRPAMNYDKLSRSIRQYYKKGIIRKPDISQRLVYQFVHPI
In short: as §1

ETV7 = target: T10, ETV7 (Homo sapiens, UniProt Q9Y603 1-341); conditions: protein: recombinant; tags: N-terminal GST; dsDNA, one strand shown
T10 sequence: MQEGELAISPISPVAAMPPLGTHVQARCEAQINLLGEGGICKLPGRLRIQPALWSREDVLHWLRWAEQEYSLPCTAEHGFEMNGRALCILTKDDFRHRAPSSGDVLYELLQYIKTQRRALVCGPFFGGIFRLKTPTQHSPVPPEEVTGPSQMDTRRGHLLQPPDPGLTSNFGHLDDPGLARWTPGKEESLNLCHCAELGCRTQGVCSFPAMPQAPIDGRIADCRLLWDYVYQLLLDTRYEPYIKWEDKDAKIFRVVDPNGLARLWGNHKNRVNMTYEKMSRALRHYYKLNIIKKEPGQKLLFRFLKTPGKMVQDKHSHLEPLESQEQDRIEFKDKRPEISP
In short: as §1

ELF5 = target: T11, ELF5 (Homo sapiens, UniProt Q9UKW6-2 1-255); conditions: protein: recombinant; tags: N-terminal GST; dsDNA, one strand shown
T11 sequence: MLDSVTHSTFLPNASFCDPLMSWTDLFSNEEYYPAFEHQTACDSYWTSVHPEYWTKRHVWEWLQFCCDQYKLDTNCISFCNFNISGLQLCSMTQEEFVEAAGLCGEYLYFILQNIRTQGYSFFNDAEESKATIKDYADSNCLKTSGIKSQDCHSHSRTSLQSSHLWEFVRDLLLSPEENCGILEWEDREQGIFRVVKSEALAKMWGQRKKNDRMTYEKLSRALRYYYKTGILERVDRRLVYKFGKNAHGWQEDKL
In short: as §1

| Sequence | binding signal (FEV) | binding signal (ETV5) | binding signal (HSF1) | binding signal (ELF4) | binding signal (ELK4) | binding signal (ETV2) | binding signal (ELF3) | binding signal (CRX) | binding signal (ETV1) | binding signal (ETS2) | binding signal (ETV3) | binding signal (ETV6) | binding signal (ERF) | binding signal (ETV3L) | binding signal (SPDEF) | binding signal (ETV7) | binding signal (ELF5) |
| --- | --- | --- | --- | --- | --- | --- | --- | --- | --- | --- | --- | --- | --- | --- | --- | --- | --- |
| CAGATT | 1 fold enrichment (6-mer frequency, TF over GST control) | 1 fold enrichment (6-mer frequency, TF over GST control) | 1.75 fold enrichment (6-mer frequency, TF over GST control) | 1.06 fold enrichment (6-mer frequency, TF over GST control) | 1.01 fold enrichment (6-mer frequency, TF over GST control) | 1.02 fold enrichment (6-mer frequency, TF over GST control) | 1.06 fold enrichment (6-mer frequency, TF over GST control) | 2.1 fold enrichment (6-mer frequency, TF over GST control) | 1.03 fold enrichment (6-mer frequency, TF over GST control) | 1.02 fold enrichment (6-mer frequency, TF over GST control) | 1.03 fold enrichment (6-mer frequency, TF over GST control) | 1.02 fold enrichment (6-mer frequency, TF over GST control) | – | – | – | – | – |
| TCAAGG | 1.08 fold enrichment (6-mer frequency, TF over GST control) | 1.03 fold enrichment (6-mer frequency, TF over GST control) | 1.04 fold enrichment (6-mer frequency, TF over GST control) | 1.01 fold enrichment (6-mer frequency, TF over GST control) | 1.07 fold enrichment (6-mer frequency, TF over GST control) | 1.19 fold enrichment (6-mer frequency, TF over GST control) | – | 1.09 fold enrichment (6-mer frequency, TF over GST control) | 1.12 fold enrichment (6-mer frequency, TF over GST control) | 1.04 fold enrichment (6-mer frequency, TF over GST control) | 1.12 fold enrichment (6-mer frequency, TF over GST control) | 1.14 fold enrichment (6-mer frequency, TF over GST control) | 1.09 fold enrichment (6-mer frequency, TF over GST control) | 1.03 fold enrichment (6-mer frequency, TF over GST control) | 1.12 fold enrichment (6-mer frequency, TF over GST control) | 1.17 fold enrichment (6-mer frequency, TF over GST control) | 1.14 fold enrichment (6-mer frequency, TF over GST control) |
